# Columns and labels:
# Conditions in all cases: concentration: 1 μM,replicates: in singlicate; n = 1
# WNK1 = test system: WNK1
# WNK2 = test system: WNK2
# WNK3 = test system: WNK3
# WNK4 = test system: WNK4
# YANK1 = test system: T1, YANK1
# T1 construct: gene STK32A
# YANK2 = test system: T2, YANK2
# T2 construct: gene STK32B
# YANK3 = test system: T3, YANK3
# T3 construct: gene STK32C
# YES = test system: T4, YES
# T4 construct: gene YES1
# YSK1 = test system: T5, YSK1
# T5 construct: gene STK25
# YSK4 = test system: T6, YSK4
# T6 construct: gene MAP3K19
# 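Note: KINOMEscan kinase panel screen.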
SMILES,%Inh (WNK1),%Inh (WNK2),%Inh (WNK3),%Inh (WNK4),%Inh (YANK1),%Inh (YANK2),%Inh (YANK3),%Inh (YES),%Inh (YSK1),%Inh (YSK4)
O=C(Nc1ccc(Oc2ccc3nc(NC(=O)C4CC4)cn3n2)c(F)c1)c1cccn(-c2ccccc2)c1=O,0%,0%,0%,0%,0%,0%,37%,45%,0%,0%
COC(=O)Nc1nc2cc(Oc3ccc(NC(=O)Nc4cc(C(F)(F)F)ccc4Cl)cc3)ccc2[nH]1.Cl [GW697465],8%,11%,49%,48%,0%,0%,13%,29%,4%,84%
CC(=O)Nc1ccc(-c2cc3ncnc(SCC(=O)O)c3s2)cc1,2%,0%,0%,2%,0%,0%,26%,0%,11%,50%
CCCC(=O)Nc1n[nH]c2ncccc12 [SB-601436],0%,0%,0%,14%,0%,0%,0%,0%,0%,0%
COc1cccc(CNC(=O)NC2CCN(c3ccnc(Nc4cc(OC)c(OC)c(OC)c4)n3)C2)c1 (stereo not drawn) [GSK1379765],4%,33%,34%,43%,0%,0%,7%,7%,0%,37%
CC(C)c1nc(-c2cccc(NS(=O)(=O)c3ccccc3)c2)c(-c2ccnc(Nc3ccc4c(c3)CN(C)CC4)n2)s1 [GSK1649598],8%,0%,12%,0%,20%,28%,11%,99.7%,56%,55%
Cn1ccc2ncnc(Oc3ccc(NC(=O)Nc4cccc(C(F)(F)F)c4)c(Cl)c3)c21,0%,0%,0%,0%,0%,0%,13%,0%,0%,77%
Cn1ccc2ncnc(Oc3ccc(NC(=O)Nc4cccc(C(F)(F)F)c4)c(F)c3)c21,0%,0%,0%,7%,0%,0%,1%,0%,0%,68%
CCNCC(Cc1ccccc1)NC(=O)c1cc(Br)c(-c2ccnc3[nH]ccc23)s1.Cl.Cl (stereo not drawn) [GSK1383280],0%,0%,9%,28%,23%,0%,11%,19%,18%,92.5%
CN(c1ccc2c(c1)nc(NCc1ccc(F)cc1)n2C)c1ccnc(Nc2ccc(CS(C)(=O)=O)cc2)n1.Cl [GW813244],17%,3%,13%,0%,0%,0%,0%,7%,4%,99.3%
C[C@@H]1CCN(C(=O)N2CCCC2)C[C@@H]1N(C)c1ncnc2[nH]ccc12,6%,45%,0%,0%,15%,0%,0%,0%,0%,82%
CCN1CCN(CCCC(=O)Nc2n[nH]c3nc(-c4ccc(O)cc4)c(Br)cc23)CC1 [SB-731579],0%,0%,0%,0%,0%,0%,0%,0%,0%,85%
COc1cc2ncn(-c3cc(OCC4CCCCC4)c(C(N)=O)s3)c2cc1OC [GSK204559],0%,0%,0%,0%,0%,8%,6%,4%,24%,35%
Cl.Nc1n[nH]c2cc(-c3ccccn3)ccc12 [GSK2189892],0%,5%,0%,0%,2%,0%,0%,7%,8%,5%
Cc1ccc(C(=O)Nc2ccc(Oc3ccc4nc(NC(=O)C5CC5)cn4c3)c(F)c2)c(=O)n1-c1ccccc1,0%,0%,0%,0%,0%,0%,0%,71%,0%,0%
COc1cc(Nc2nccc(N3CCC(NC(=O)c4cccc(C#N)c4)C3)n2)cc(OC)c1OC (stereo not drawn) [GSK1379751],13%,19%,37%,39%,0%,0%,0%,20%,3%,39%
Cc1n[nH]c2cc(Nc3ccnc(Nc4cccc(CN5CCOCC5)c4)n3)ccc12 [GW682569],8%,19%,21%,32%,9%,0%,3%,22%,10%,90%

SMILES,%Inh (WNK1),%Inh (WNK2),%Inh (WNK3),%Inh (WNK4),%Inh (YANK1),%Inh (YANK2),%Inh (YANK3),%Inh (YES),%Inh (YSK1),%Inh (YSK4)
CSc1nccc(-c2c(-c3ccc(F)cc3)ncn2CCCN2CCOCC2)n1.Cl [SB-217146],21%,0%,0%,0%,0%,0%,0%,0%,0%,25%
c1ccc(Oc2ccc(Nc3ccnc4ccc(-c5ccccn5)cc34)cc2)cc1 [GW407034],20%,25%,20%,51%,12%,0%,30%,55%,0%,7%
CCn1c(-c2nonc2N)nc2cncc(Br)c21 [SB-738004],0%,8%,31%,39%,0%,7%,8%,0%,0%,99.7%
Nc1nccc(-c2ccc3c(N)n[nH]c3c2)n1 [GSK1034945],6%,0%,3%,0%,21%,0%,9%,0%,17%,72%
CS(=O)(=O)c1cccc(CNc2nc(Nc3ccc4c(c3)[C@@H]3C[C@@H]4CNC3=O)ncc2C(F)(F)F)c1,0%,0%,0%,0%,0%,0%,0%,0%,0%,98.5%
Cc1ccn2nc(-c3ccc(F)cc3)c(-c3ccncc3)c2c1.Cl [GW457859],0%,5%,30%,55%,91.9%,13%,0%,5%,15%,0%
CCOC(=O)N1CCC(n2cnc(-c3ccc(F)cc3)c2-c2ccnc(N)n2)CC1 [SB-219952],28%,72%,45%,0%,15%,15%,0%,10%,0%,9%
N#Cc1cccc(C(=O)NC2CCN(c3ccnc(Nc4ccc(F)cc4)n3)C2)c1 (stereo not drawn) [GSK1379708],0%,0%,12%,76%,2%,0%,10%,0%,0%,16%
O=C(Nc1ccccc1)c1cccc(Oc2ccc3nccn3n2)c1,4%,3%,8%,36%,0%,0%,0%,0%,0%,12%
Cl.c1ccc(Oc2ccc(Nc3ccnc4cc(-c5ccc(CN6CCNCC6)o5)ccc34)cc2)nc1 [GW567142],0%,16%,11%,0%,0%,0%,0%,70%,22%,30%
Cc1cccc(-c2nc(Nc3ccncc3)c3sccc3n2)n1 [GW869641],27%,0%,21%,17%,20%,14%,0%,0%,0%,41%
CNC(=O)c1ccccc1Nc1nc(Nc2cccc(CS(C)(=O)=O)c2)ncc1C.O=CO [GSK1520489],9%,79%,65%,29%,44%,0%,0%,99.8%,45%,99.8%
Cn1ccc2ncnc(Oc3ccc(NC(=O)Nc4ccnc(C(F)(F)F)c4)c(Cl)c3)c21,0%,0%,0%,0%,0%,0%,0%,0%,0%,14%
O=C1NCCc2[nH]c(-c3ccncc3)cc21,0%,26%,0%,22%,0%,0%,6%,0%,0%,99.4%
CN(c1ccccc1CNc1nc(Nc2ccc3c(c2)CC(=O)N3)ncc1C(F)(F)F)S(C)(=O)=O,0%,0%,0%,0%,11%,0%,0%,29%,11%,91.4%
CS(=O)(=O)Nc1ccc(-c2ccnc3[nH]ccc23)cc1 [GSK993273],13%,14%,9%,0%,12%,0%,20%,8%,51%,96.5%

# — PMC5540273 (PLoS ONE, 2017)
